Assay outcomes as filed in PubChem BioAssay.
Mcl1 Bid PPI – disrupts binding of human Mcl-1 to Bid peptide; TR-FRET Mcl-1/Bid-Dy647 peptide binding, 1536-well; inhibition, % at 21.7 µM; 0.97% of 220,000 active; AID 1021;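 active means compounds that cut the binding signal by more than half at the single screening dose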;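 further: His-tagged Mcl-1 with europium anti-His antibody binding Bid BH3 peptide; 0% = Mcl-1 plus peptide wells and 100% = peptide-only wells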
14-3-3 Bad PPI – disrupts binding of bovine 14-3-3 zeta to phospho-Bad peptide. P63103. TR-FRET 14-3-3zeta/Dy647-pBad peptide displacement, 1 h. inhibition, % at 21.7 µM. 0.71% of 220,000 active;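 active means inhibition above about 70%, limit read from the data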;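 further: 0% = full 14-3-3 plus peptide FRET controls and 100% = background without 14-3-3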
Mcl1-Noxa inh – disrupts binding of human Mcl-1 to Noxa peptide. Q07820. TR-FRET Mcl-1/Noxa peptide binding, 2 h. inhibition, % at 21.7 µM. 1.5% of 220,000 active. AID 1022;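 active means compounds that cut the protein-peptide binding signal by more than 50% relative to plate controls in a single-dose test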;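 further: His-tagged Mcl-1 with rhodamine Noxa BH3 peptide and terbium anti-His antibody; 0% = Mcl-1 plus Noxa peptide wells and 100% = peptide-only wells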
NCF1 inh – inhibitors of human p47phox binding | inhibition, % at 24.7 µM | P14598 | 0.53% of 220,000 active | p47phox/p22phox peptide binding, fluorescence polarization, 2 h;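 further: 0% = p47phox with labelled peptide and 100% = labelled peptide alone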
eIF4E-4G inh – blocks eIF4E binding to eIF4G. TR-FRET eIF4E-eIF4GI(517-606) binding, 2 h. inhibition, % at 21.7 µM. P63073+Q04637. 0.37% of 220,000 active;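 further: 0% = full FRET control wells and 100% = background wells lacking eIF4GI fragment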
Mcl-1 Bim block – inhibitors of Bim-Mcl-1 interaction, human; Bead-based flow cytometry, Bim peptide-Mcl-1 binding; inhibition, % at 10 µM; 0.1% of 190,000 active; Q07820; in the data active means inhibition above about 40%;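 further: 0% = no compound tracer wells and 100% = peptide blocker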
* hit, by the source's call; / = no result shown; + = active, no number; [ ] = dose if it differs, or a comment. Compounds with a hit are over-represented: about 3.4% of the library has one in this group of screens.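 How the source made its calls, unless noted: active means inhibition above about 30% (limit read from the data); inactive means the rest.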

SMILES	Mcl1 Bid PPI	14-3-3 Bad PPI	Mcl1-Noxa inh	NCF1 inh	eIF4E-4G inh	Mcl-1 Bim block
O=C(O)CCCN1C(=O)/C(=C/c2ccc(-c3nc4ccccc4s3)o2)SC1=S	53*	-1	102*	-256	0	11
Cc1ccc(NC2Sc3ccccc3NC2=O)cc1 (stereo not given)	-32	0	56*	-11	2	-5
COc1ccc(S(=O)(=O)Nc2cc(Sc3ncn[nH]3)c(O)c3ccccc23)cc1	45	87*[fluorescence artefact?]	91*	16	46*[fluorescence artefact?]	0
CC(=O)Nc1sc(N/N=C/c2ccccc2)nc1-c1ccc(C)cc1	-52	-11	7	-9	0	/
CCC(=O)Oc1ccc(NC(=O)CSCc2ccccc2)cc1	-30	-5	6	-9	-5	4
Cc1ccc(NC(=O)CCC(=O)N/N=C/c2cccs2)cc1	-23	86*	4	-119	-3	0
C=CCn1c(SCC(=O)Nc2ccccc2OC)nnc1-c1ccccn1	-10	79*	-7	-10	-5	-4
CC1=C(C#N)S(=O)(=O)C(C#N)C(c2ccccc2)C1 (stereo not given)	-52	-3	-11	-29	95*	/
O=C(c1ccccc1)N1CCN(C(=O)c2ccccc2)CC1	-8	-3	29	-5	1	0
N#CC(C(=O)Nc1ccccc1)=C1CCCCC1	-1	-2	3	-10	-13	-2
O=C(COC(=O)c1ccc2c(c1)C(=O)N(Cc1ccncc1)C2=O)Nc1ccccc1[N+](=O)[O-]	20	32	83*	10	-2	-8
CCOC(=O)c1ccc(NC(=O)COc2ccccc2OC)cc1	0	83*	3	3	-1	-4
CCCCSc1nn[nH]n1	17	76*	18	-7	-1	-2
O=C(N/N=C/C=C\c1ccccc1[N+](=O)[O-])c1cccs1	-14	-3	10	-3	-6	0
CCc1nc2oc3cc(OC)ccc3c(=O)c2c(=O)n1-c1ccccc1	23	10	-11	-18	5	-6
CCN(CC1COc2ccccc2O1)C(=S)NC1CC2CCC1C2 (stereo not given)	-17	-8	-12	-11	0	0
O=C(N/N=C/C=C/c1ccc([N+](=O)[O-])cc1)c1cccs1	76*	47	62*	-54	-16	3
CCCc1nc2oc3ccccc3c(=O)c2c(=O)n1CCCOC	-8	9	1	2	5	/
COc1ccc(C2=Nc3cccc4cccc(c34)N2)cc1	-72	-13	35	-20	-7	4
Cc1cc(C)c2nc(C(F)(F)F)nc(N3CCN(C(=O)c4ccco4)CC3)c2c1	-15	5	2	-18	1	-2
CCc1nnc(NC(=O)c2ccncc2)s1	-9	-11	13	1	-4	0
Clc1ccc(OCCn2ccnc2)c(Cl)c1	28	59	31	-18	-4	-2
COC(=O)c1c(C(=O)OC)c(-c2cccc(Cl)c2)n2c1CS(=O)C2 (stereo not given)	-13	-9	14	-8	2	-5
N#Cc1nc(COc2ccc(F)cc2)oc1N1CCN(Cc2ccccc2)CC1	77*	-3	3	-16	-2	1
N=c1c[n+](N2CCOCC2)[n-]o1	56*	6	7	-9	12	0
SMILES	Mcl1 Bid PPI	14-3-3 Bad PPI	Mcl1-Noxa inh	NCF1 inh	eIF4E-4G inh	Mcl-1 Bim block
CCOC(=O)C1=C(C)N(c2ccccc2)C(=O)/C1=C\c1ccc(O)c(OC)c1	-76	26	32	-4	2	/
O=Cc1ccc2oc3nc4n(c(=O)c3c(=O)c2c1)CCCS4	38	8	73*	-31	7	12
Cc1cc(N2CCOCC2)nc2cc(O)ccc12	-18	80*	-1	-6	-5	-6
Oc1ccc(/C=N/NC(=S)Nc2cccnc2)c(O)c1	-87	1	-5	-13	-5	-9
O=C(O)c1cccc(N2C(=O)/C(=C/c3ccc([N+](=O)[O-])cc3)C=C2c2ccccc2)c1	-3	22	53*	-43	4	-5
Cc1cccc(C(=O)O/N=C2\CCSc3ccc(C)cc32)c1	-1	27	5	94*	5	-3
O=C(Nc1cccc(-c2nc3cccnc3s2)c1)C1c2ccccc2Oc2ccccc21	25	91*	-34	25	34*	-2
Cc1c(-n2c(O)c(C3=c4ccccc4=NC3=O)sc2=S)c(=O)n(-c2ccccc2)n1C	32	40	53*	19	6	-1
Clc1cccc(-c2ccnc3nc(-n4cccc4)nn23)c1	-4	9	12	-10	5	-1
COc1ccc(C(=O)NCCn2cc(SCC(N)=O)c3ccccc32)cc1	-26	-2	-17	-6	-12	/
COc1cc(OC)cc(-c2n[nH]c(=S)n2-c2ccc3c(c2)OCCO3)c1	-29	-2	51*	-3	-3	-5
CCCCCC(=O)N1CC2(CC(c3cccc(NC(=O)[C@@H]4CCC(=O)N4)c3)=NO2)C[C@@H]1C(N)=O (stereo not given in full)	-42	-3	-5	-3	-2	/
COc1ccc(CCNC(=O)C(=O)NCc2ccccn2)cc1	-28	6	16	-4	3	1
Cc1ccc2cccc(Oc3ncnc4scc(-c5ccc(Cl)cc5)c34)c2n1	99*	13	31	-6	-1	-8
COC1=CC(=O)CC(C)C12Oc1c(Cl)c(OC)cc(OC)c1C2=O (stereo not given)	1	77*	-66	-6	4	0
O=C(N/N=C/c1ccc(O)c(O)c1O)/C(=C/c1ccc([N+](=O)[O-])cc1)NC(=O)c1ccccc1	-101	2	87*	-10	22	5
CC(=O)Nc1cc(C(=O)OC(C(=O)c2ccccc2)c2ccccc2)ccc1C (stereo not given)	27	12	-45	49*	5	-1
CCc1nnc(NC(=O)c2cc(-c3ccccn3)nc3ccccc23)s1	16	4	24	1	2	1
COC(=O)c1ccc(OS(=O)(=O)N(C)C)cc1	-15	-2	11	-6	2	1
O=C(Cc1ccccc1)Nc1ccc(N2CCCCC2)cc1	-26	8	61*	10	17	0
N=C1/C(=C\c2ccc(-c3cccc(Cl)c3)o2)C(=O)N=C2SC=C(c3ccccc3)N12	-24	3	51*	-72	1	-2
CNC(=O)c1ccc(CNC(=O)OCc2ccccc2)cc1	-11	-12	7	-3	-1	0
CCCCn1c(=O)[nH]c(=O)c2c1nc(-c1ccc3ccccc3c1)n2CC	-14	0	9	-5	-1	8
COc1ccc(/C=C2\C(=O)NC(=S)N2C(=O)c2ccc(F)cc2)cc1	81*	89*[fluorescence artefact?]	64*	-157	7	-9
CS(=O)(=O)NN1C(=O)c2ccccc2NC1c1ccccc1 (stereo not given)	-23	-2	-4	-11	0	43*
